Bioassay records deposited in PubChem by several laboratories.
DAT uptake mod – modulates human dopamine transporter uptake under cocaine | Q01959 | LLC-PK1 hDAT cells, [14C]-dopamine uptake with cocaine IC80; actives deviate in either direction | B-score at 10 µM | 110,000 tested, 1.3% active | AID 449768;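 active means Z score or B-score, a plate-position-corrected score, falls beyond the plate's 99.7% confidence bounds, in either direction; inactive means both scores lie inside the 99.7% bounds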
D1 mod – allosterically modulates the human D1 dopamine receptor | 58,000 tested, 5.9% active | HEK293 D1, CRE-luciferase, dopamine EC30 potentiation; actives deviate in either direction | B-score at 10 µM;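 active means luminescence count or its row- and column-corrected plate score outside the 99.7% band of the plate's sample wells, on either side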
PostGolgi ctrl – yeast control strain growth, post-Golgi counter-screen | efflux-deficient yeast background strain, growth absorbance A615, 16 h | inhibition, % at 10 µM | 98,000 tested, 5% active
PostGolgi yeast – growth inhibition of a yeast mutant, post-Golgi transport screen; 98,000 tested, 0.9% active; inhibition, % at 10 µM; AID 739; post-Golgi transport phenotypic cell assay;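 further: yeast cells grown in 1536-well plates; yeast grown about 18 h at 30C before absorbance read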
PLAP act – human PLAP activation; purified PLAP enzyme, luminescent substrate read-out; active compounds read high; activation fold at 20 µM; 96,000 tested, 1.2% active; AID 696; in the data active means activation fold above about 2
Cav3 T inh – blocks human Cav3.2 T-type calcium channel. 100,000 tested, 4% active. O95180. AID 449739. B-score at 10 µM. Cav3.2-expressing cells, Fluo-4 calcium fluorescence FDSS; active compounds read low;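 active means single-dose well whose peak fluorescence ratio is a statistical outlier from its plate by either plate-standardised score or position-corrected B-score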
D1 PAM confirm – D1 receptor (human) allosteric modulation, confirmed; shares compounds with D1 mod; 2,200 tested, 88% active; luminescence at 10 µM; AID 642; HEK293 D1 CRE-luciferase, dopamine EC30 potentiation; active compounds read high;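 active means luminescence in either of two replicates above the same-plate mean plus 3 SD of the low-dose dopamine control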
D1 no dopamine – activates D1 CRE-luciferase signal without dopamine present; luminescence at 10 µM; shares compounds with D1 mod; 1,900 tested, 0.8% active; AID 646; HEK293 D1 CRE-luciferase, luminescence, no dopamine; active compounds read high; in the data active means luminescence above about 3900
Isoprot counter – alters isoproterenol CRE-luciferase response in HEK293 cells | AID 647 | shares compounds with D1 mod | 2,200 tested, 63% active | calls only at 10 µM | HEK293 D1 CRE-luciferase, isoproterenol EC30 counter-screen;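 active means luminescence in either replicate above plate mean of wells with a partly effective reference agonist dose plus 3 SD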;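 further: isoproterenol raises cAMP through native beta-adrenoceptor Gs so signal bypasses D1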
Hits are given with their value; – = inactive; · = not tested or not shown; + = active, no number. Shown are actives, neighbours in structure and some others; about 12% of the full set was active somewhere. Unless noted, no stated cut-off is given here; in the data, active means inhibition above about 30%; inactive means the rest.

SMILES	DAT uptake mod	D1 mod	PostGolgi ctrl	PostGolgi yeast	PLAP act	Cav3 T inh	D1 PAM confirm	D1 no dopamine	Isoprot counter
Cc1cc(CNC(=O)C2(C(F)(F)F)C/C(=C\Cc3ccccc3)CCCO2)nn1C (stereo not drawn)	–	·	·	·	·	–	·	·	·
CCc1ccc(-c2ccc(C(=O)C(F)(F)F)[nH]2)cc1	–	·	–	–	–	–	·	·	·
COc1ccc2oc(=O)c(C(=O)Oc3ccc(NC(C)=O)cc3)cc2c1	–	·	–	–	–	–	·	·	·
Nc1nc(Nc2ccccc2Br)nc(C(F)(F)F)n1	–	7.3	–	–	–	–	15052	–	+
COCCSc1nc2c(c(=O)[nH]c(=O)n2C)n1CCC(C)C	·	11	–	–	–	·	21024	–	+
COc1cc(OC)cc(N(C(=O)c2ccco2)C(C(=O)NC2CCCC2)c2ccc(N(C)C)cc2)c1 (stereo not drawn)	–	–	–	–	–	–	·	·	·
CCCC(=O)Nc1cc2c(cc1C(=O)c1ccccc1)OCCO2	–	6.3	–	–	–	–	13204	–	+
CCN(CCCNC(=O)CN(C)S(=O)(=O)c1cccc2nsnc12)c1cccc(C)c1	–	3.5	–	–	–	–	13504	–	–
COc1ccccc1-c1nn2c(-c3ccco3)nnc2s1	–	·	–	–	–	–	·	·	·
O=C(O)COc1ccccc1C1C2C(=O)N(c3ccc(F)cc3)C(=O)C2ON1c1ccccc1 (stereo not drawn)	–	–	–	–	–	–	·	·	·
CCCc1[nH]nc2c1C(c1cccnc1)C(C#N)=C(N)O2 (stereo not drawn)	–	6.7	–	–	–	–	–	–	–
CCOC(=O)/C(C(N)=NCCCO)=C(/O)c1ccccc1	–	·	–	–	–	–	·	·	·
COC(=O)C(C)Sc1nc2c(c(=O)[nH]c(=O)n2C)n1CCC(C)C (stereo not drawn)	–	9.94	–	–	·	–	21460	–	+
COc1ccc(OCc2nnc(SC(C)C(=O)Nc3nccs3)n2-c2ccccc2)cc1 (stereo not drawn)	–	–	–	–	–	–	·	·	·
Cc1[nH]nc2c1C(c1ccc(F)cc1)C(C#N)=C(N)O2 (stereo not drawn)	–	–	–	–	–	–	·	·	·
CCC(NC(C)C)C(O)c1ccc(O)c2[nH]c(=O)ccc12 (stereo not drawn)	–	14.1	·	·	·	–	8644	3980	+
O=C(CN1C(=O)NC2(CCc3ccccc32)C1=O)Nc1cc(C(F)(F)F)ccc1N1CCOCC1 (stereo not drawn)	–	·	·	·	–	–	·	·	·
NC(=O)Cc1c[nH]c2cccc(O)c12	–	–	·	·	–	–	·	·	·
O=C(Nc1ccc(F)cc1)N1CCN(C/C=C/c2ccccc2)CC1	–	–	–	–	–	–	·	·	·
CCC(Sc1nncn1C)C(=O)Nc1ccccc1OC (stereo not drawn)	–	–	–	–	–	–	·	·	·
CSc1nc(N2CCOCC2)c2c3c(sc2n1)CCCC3	–	11	36	–	–	–	11612	–	+
CC(C)Cn1c(SCC#N)nc2ccccc2c1=O	–	8.6	–	–	–	–	15244	–	+
CC(C)(C)C1CCC2(CC1)CC(=O)c1ccccc1O2 (stereo not drawn)	–	·	·	·	·	–	·	·	·
COc1ncnc2sc(-c3ccccc3)cc12	–	2.8	–	–	–	–	10684	–	+
CC(=O)c1c(N2CCN(C)CC2)[nH]c(-c2ccccc2)nc1=S	–	·	–	–	–	–	·	·	·
SMILES	DAT uptake mod	D1 mod	PostGolgi ctrl	PostGolgi yeast	PLAP act	Cav3 T inh	D1 PAM confirm	D1 no dopamine	Isoprot counter
CCOC(=O)C(O)(CCC(O)(C(=O)OCC)C(=O)OCC)C(=O)OCC	–	5	–	–	–	–	6712	–	–
O=C(CC1SC2=NCCN2C1=O)Nc1ccccc1 (stereo not drawn)	–	–	–	–	–	–	·	·	·
Brc1ccc(-c2nn3c(Cc4ccccc4)nnc3s2)o1	–	3.8	–	–	–	–	11236	–	–
O=C(Nc1ccc2c(c1)OCCO2)c1c(F)cccc1F	–	–	–	–	–	–	·	·	·
C=C(C)CSc1nc2c(c(=O)[nH]c(=O)n2C)n1CCC(C)C	–	11.2	–	–	–	–	22496	–	+
Cc1ccc2nc(NC(=O)c3ccc(Cn4cc(Cl)cn4)o3)sc2c1	–	6.59	–	–	·	–	–	–	–
COc1cc(OC)cc(C(=O)N2CCN(C(=O)c3ccc(OC)c(OC)c3)CC2)c1	–	14	–	–	·	–	19992	–	+
COc1ccc(C(=O)N2CCN=C2SCc2cccnc2)cc1OC	–	4.81	–	–	–	–	9852	–	+
CCOC(=O)c1c(-c2ccsc2)csc1N	–	7.5	–	–	–	–	8708	–	–
O=C(CN1CCN(S(=O)(=O)c2ccc(Cl)cc2)CC1)Nc1ccc2c(c1)OCO2	–	–	–	–	–	–	·	·	·
CN(C)C(=O)N1CCC(C(=O)NCc2ccc(F)cc2Cl)CC1	–	3.9	–	–	–	–	–	–	–
COc1ccc(CCNC(=O)c2[nH]c(C)c(C(C)=O)c2C)cc1	–	·	–	–	–	–	·	·	·
CCCCOC(=O)c1ccc(NC(=O)C2CCCO2)cc1 (stereo not drawn)	–	–	–	–	–	–	·	·	·
CCOC(=O)c1ccc(Oc2nc(NC)nc(OC)n2)cc1	–	3.8	–	–	–	–	9704	–	+
COc1cc(CN(C(=O)c2ccco2)c2ccc(C)cc2)ccc1O	–	9.5	–	–	–	–	13744	–	+
CNc1nc(C)c(C#N)c(-c2ccccc2)c1C(C)=O	–	5.84	–	–	–	·	12136	–	–
Cn1nc(C(=O)Nc2c(-c3ccccc3)nc3sccn23)c2ccccc2c1=O	–	–	–	–	–	–	·	·	·
Cc1cccc(CN(C)CCc2ccccn2)c1	–	–	–	–	–	–	·	·	·
O=C(c1ccccc1)c1nc[nH]c1C(=O)Nc1ccccn1	–	4.6	–	–	2.2	–	9124	–	–
CCCCNC(=O)CS(=O)Cc1nc(-c2ccc(C)cc2)oc1C (stereo not drawn)	–	–	–	–	–	–	·	·	·
CCN(CC)CCOc1c(Br)ccc2c1sc1nc3n(c(=O)c12)CCC3	–	2.7	–	–	–	–	8312	–	–
CCOC(=O)CSc1nnc(Cn2nnc(-c3ccccc3)n2)n1C	–	–	–	–	–	–	·	·	·
COc1ccc(C(=O)n2c(SC)nc3cc4c(cc32)OCCO4)cc1	–	·	–	–	–	–	·	·	·
